# The panel holds about 83,000 compounds, 20% with a hit somewhere; the sample as a whole holds those more often.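 Results are percent growth after 48 hours of single-concentration exposure. 100 means growth as in untreated cells, lower positive values show inhibition; negative values down to -100 show cell death.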 Unmarked numbers belong to inactive results. Activity calls are given as the source filed them.
# Test system: SK-MEL-28 melanoma
# Test: NCI-60 one-dose screen, 48 h (100 = growth as untreated, 0 = no growth, -100 = all killed)
# Conditions: 10 µM unless noted
# Protocol: Growth inhibition of the SK-MEL-28 human tumor cell line is measured as a screen for anti-cancer activity. Cells are grown in 96 well plates and exposed to the test compound for 48 hours. Compounds are tested at a single concentration, which is 10^-5 M for most compounds. The reported endpoint is percent growth (GI% or GIPRCNT), where numbers from 0 - 100% represent growth inhibition, and numbers from -100% - 0 represent cell death. For example, a value of 40 represents 60% growth inhibition. A value of 0 means no net growth occurred over the course of the experiment. A value of -40 indicates 40% of cells at the beginning of the experiment died by the end of the experiment. A value of -100 means all cells are dead at the end of the experiment.
# NCI-60 Human Tumor Cell Lines Screen was performed using the standard one-dose NCI protocol, which is described in more detail at https://dtp.cancer.gov/discovery_development/nci-60/default.htm.
# Compounds with GIPRCNT values below 10 were considered active. Activity score was based on GIPRCNT using the following formula: […]
# Score is 0 for GIPRCNT values of 100 or above, 50 for GIPRCNT values of 0, and 100 for GIPRCNT values of -100.
row,Compound,growth
1,C=CCn1c(SCC(=O)Nc2ccc(C(=O)/C=C/c3ccc(Br)cc3)cc2)nnc1-c1c[nH]c2ccccc12,97.1%
2,COc1ccc2c(c1)c(CC(=O)[Se]CCC#N)c(C)n2C(=O)c1ccc(Cl)cc1,-1.32% (active)
3,Cc1cc2ncc(-c3cc4ccccc4c(N4CCN(C)CC4)n3)nc2cc1C,-69.9% (active)
4,Cn1ccnc1C(=O)/C=C/c1ccc(CNC(=O)c2c(F)c(F)c(F)c(F)c2F)cc1,90.8%
5,Cn1cc(-c2nc(N)nnc2-c2c[nH]c3ccccc23)c2cc(Br)ccc21,55.2%
6,Cc1nc(-c2ccccc2O)ccc1C(=O)N=Nc1c(O)[nH]c2ccc(Br)cc12,101%
7,CCCCCc1ccc(S(=O)(=O)Nc2cccc(-c3csc(NC(=O)CCCCCN4CCN(CCO)CC4)n3)c2)cc1,71.1%
8,COc1ccc2[nH]cc(/C=N/Nc3nc4ccccc4s3)c2c1,83.1%
9,Nc1nc(Nc2ccccc2SSc2ccccc2Nc2nc(N)nc(-c3cccc(Br)c3)n2)nc(-c2cccc(Br)c2)n1,98.9%
10,O=C1[C@H]2Cc3c([nH]c4ccccc34)[C@@H](c3c(Cl)cccc3Cl)N2C(=O)CN1C1CCN(CC2CCCCC2)CC1,99.3%
11,Cc1ccc(C2=Nn3c(nnc3-c3ccccc3)SC2)cc1,76.2%
12,CC(C)(C)n1nnnc1C(Nc1cccc2c1OCO2)c1cc2cccc3ccc4cccc1c4c32 (stereo not given),94.4%
13,CCCCCCCn1cc2c(NCCc3ccccc3)ncnc2n1,101%
14,COc1c(N2CC3CCCNC3C2)c(F)cc2c(=O)c(C(=O)N/N=C/c3ccc(Br)cc3)cn(C3CC3)c12 (stereo not given),86.2%
15,Nc1nc(Nc2ccccc2SSc2ccccc2Nc2nc(N)nc(-c3ccc4ccccc4c3)n2)nc(-c2ccc3ccccc3c2)n1,102%
16,Cc1ccc2c(c1)C(=O)/C(=C/c1cccc(F)c1)S2,101%
17,CS(=O)(=O)Nc1cc(-c2ccc3ncc(C#N)c(NCc4ccccc4O)c3c2)cnc1Cl,5.12% (active)
18,Cc1ccc(-n2cc(/C=N/NC(=O)c3nc(N)n[nH]3)c(-c3ccc(S(C)(=O)=O)cc3)n2)cc1,101%
19,CCCCCc1ccc(S(=O)(=O)Nc2cc(-c3csc(NC(=O)CN4CCN(C)CC4)n3)ccc2N2CCN(C)CC2)cc1,-87.3% (active)
20,CCN1CCN(Cc2cn(-c3ccc(S(N)(=O)=O)cc3)nn2)CC1,116%

row,Compound,growth
1,N#Cc1c(Nc2ccccc2)nn2c(-c3ccc([N+](=O)[O-])cc3)ccnc12,100%
2,Cc1nn(-c2ccccc2)c2ncnc(N/N=C/c3ccccc3)c12,98.4%
3,COc1ccc(S(=O)(=O)NCCCNc2nccc(-c3cn(C(C)(C)C)nc3-c3ccc(Cl)c(OC)c3)n2)cc1,98.9%
4,O=C(O)c1ccc(-n2cc(CNc3cc(F)c(F)c(F)c3)c(-c3ccc(F)cc3)n2)cc1,85.9%
5,COc1ccc(-c2cc(-c3ccc(Cl)cc3)c(C#N)c(=O)n2Cc2ccc(C(=O)O)cc2)cc1,60.7%
6,COc1cc(/C=N/NC(=O)c2cn(C3CC3)c3c(OC)c(N4CC5CCCNC5C4)c(F)cc3c2=O)ccc1O (stereo not given),94.4%
7,Cn1cc(CNc2nc3ccc(OC/C(=C/F)CN)cc3o2)ccc1=O,99.4%
8,CCOC(=O)C1=NNC(c2ccc(Cl)cc2)C1C(=O)N1C(=S)NC(=O)C1CC(C)C (stereo not given),103%
9,C[C@H](CCC(=O)NCc1ccc(C(=O)Nc2ccccc2N)cc1)[C@H]1CC[C@H]2[C@@H]3[C@@H](O)C[C@@H]4C[C@H](O)CC[C@]4(C)[C@H]3CC[C@]12C,63.6%
10,CCCSc1nc(Nc2ccc(/C(C)=N\NC(N)=S)cc2)c(C#N)c(-c2ccccc2)n1,84.6%
11,Cc1cc2nc(C(Cl)Cl)nc(-c3cccs3)n2n1,14.6%
12,COC[C@]12CCC(C)(C)C[C@H]1C1=CC[C@@H]3[C@@]4(C)CCCNC(C)(C)[C@@H]4CC[C@@]3(C)[C@]1(C)CC2,-79.4% (active)
13,NC(N)=Nc1ccc(Oc2cccc(NC(N)=Nc3ccc(Cl)c(C(F)(F)F)c3)c2)cn1,61.6%
14,COc1ccc(Cn2cc3c(c2-c2cc(OC)c(OC)c(OC)c2)CCc2c(CN4CCCC4)noc2-3)cc1,60.9%
15,COc1cc(OC)c(/C=C/S(=O)(=O)Cc2ccc(OC)c(NCC(=O)NO)c2)c(OC)c1,56.8%
16,CN1CCN(Cc2ccc(NC(=O)c3cncc(C#Cc4cnc5ccc(NCCCO)nn45)c3)cc2C(F)(F)F)CC1,-21% (active)
17,O=S(=O)(NCCNc1nccc(-n2cnc3ccccc32)n1)c1ccc(C(F)(F)F)cc1,77.2%
18,C/C(=N\O)[C@H]1C[C@]23CC[C@]4(C)[C@H](CC[C@@H]5[C@@]6(C)CC/C(=N/O)C(C)(C)[C@@H]6CC[C@]54C)[C@H]2[C@H](C)C1(C)OC3,110%
19,O=C(NCc1ncc[nH]1)c1ccc(-c2nc3ccc4[nH]ncc4c3c3c2CCCC3)cc1,-1.75% (active)
20,CCNC(=O)N1CCc2cc(OC)c(OCCc3ccc(OC)c(N)c3)cc2C1c1cc(C)c(C)cc1C (stereo not given),44.7%

# From PubChem BioAssay (NCI)
